Experimental data from PubChem BioAssay AID2162 (National Center for Advancing Translational Sciences (NCATS), 2009).
Records with an inconclusive call do not appear. A number with no mark means an inactive call. Calls of active or inactive are those of the source. Calls come from the whole dose curve; as a rule, active = well fitted inhibition curve with a large enough effect; inconclusive = small, poorly fitted or top-dose-only effect; inactive = flat fitted curve, though single readings scatter.

molecular target: Polyunsaturated fatty acid lipoxygenase ALOX12 (Homo sapiens) (UniProt P18054); assay: Confirmation qHTS Assay for Inhibitors of 12-hLO (12-human lipoxygenase); conditions: purified 12-hLO, xylenol orange absorbance; activity change, negative = inhibition: stronger effect = lower value
Sequence (P18054 whole entry, looked up): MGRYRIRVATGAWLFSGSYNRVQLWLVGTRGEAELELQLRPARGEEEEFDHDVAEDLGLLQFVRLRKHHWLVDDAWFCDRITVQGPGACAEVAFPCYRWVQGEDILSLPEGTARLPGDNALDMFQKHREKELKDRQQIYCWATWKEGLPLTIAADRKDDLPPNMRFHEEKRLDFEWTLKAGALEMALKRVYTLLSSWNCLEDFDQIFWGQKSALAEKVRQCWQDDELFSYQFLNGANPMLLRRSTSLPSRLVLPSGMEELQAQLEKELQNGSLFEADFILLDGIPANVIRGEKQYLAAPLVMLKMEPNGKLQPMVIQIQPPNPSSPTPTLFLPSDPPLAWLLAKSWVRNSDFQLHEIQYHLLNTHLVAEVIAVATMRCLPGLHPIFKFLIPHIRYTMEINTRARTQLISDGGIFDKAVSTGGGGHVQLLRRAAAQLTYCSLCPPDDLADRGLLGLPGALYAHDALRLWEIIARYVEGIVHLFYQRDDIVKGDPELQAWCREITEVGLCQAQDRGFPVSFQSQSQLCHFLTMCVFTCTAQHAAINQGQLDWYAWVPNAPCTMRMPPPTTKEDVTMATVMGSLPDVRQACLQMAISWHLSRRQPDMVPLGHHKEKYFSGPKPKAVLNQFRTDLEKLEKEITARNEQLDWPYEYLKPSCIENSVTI
Summary of the method: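 Enzyme reaction at room temperature: 150 nM 12hLO preincubated 15 min with compound, then 40 uM arachidonic acid for 30 min. Product quantified via Fe(III)-xylenol orange, 30 min, 573-to-405 nm absorbance ratio; buffer 25 mM Hepes pH 7.0 with Triton X-100.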

SMILES	activity change, negative = inhibition	Potency
O=C(C1=C(O)C(=O)N(Cc2ccco2)C1c1cccnc1)c1cc2ccccc2o1 (stereo not given)	-19%	
COc1ccc(OC)c(NC(=O)NC2(C(F)(F)F)Oc3ccccc3O2)c1	-12.7%	
CCOc1cc(-c2cc(-c3ccc(N)cc3)nc(N)c2C#N)ccc1O	-26.8%	
O=C(OCC#CCSc1nnc(-c2cccc3ccccc23)o1)c1ccc2ccccc2c1	-5.58%	
O=C(Nc1nnc(-c2ccco2)s1)C1CCCCC1	-5.47%	
CCC(=O)NC(c1cccc(C)c1)c1cc(Cl)c2cccnc2c1O (stereo not given)		39.8 µM (active)
O=C(OCC#CCSc1nnc(-c2cccc3ccccc23)o1)c1cc2ccccc2o1	-10.1%	
O=C(Nc1cccc(F)c1)N1CCCC2(CCN(C(=O)c3ccco3)CC2)C1	5.23%	
O=C(OCC#CCSc1nnc(-c2cccc3ccccc23)o1)c1cccc2[nH]ccc12	-10.7%	
CC(=O)N1CCN(c2ccc(NCc3ccc(F)cc3)cc2)CC1		31.6 µM (active)
COC(=O)c1ccc(C(=S)N2CCOCC2)cc1	-15.6%	
Cc1cc(Nc2nnnn2-c2ccccc2)n(-c2ccc(Cl)cc2)n1	-12.4%	
N#Cc1nc(-c2cccc3ccccc23)oc1NCC#CCOC(=O)c1cccs1	-20.1%	
Cc1cc(/C=N/NC(=O)Cn2c3ccccc3c(=O)c3ccccc32)c(C)n1-c1ccccc1	-20.8%	
O=C(OCC#CCSc1nnc(-c2cccc3ccccc23)o1)c1ccc(Cl)cc1	-7.17%	
